Hit rate of the full screen: of about 360,000 compounds, about 3,700 (1%) were called active. About 2% were inconclusive and are not listed.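 Rule for the calls: active = normalized GFP-positive differentiation at or above the plate's own cutoff, the solvent-only control mean plus 3 SD; inconclusive = no clear call, values can overlap the other calls; inactive = the rest.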 Only a selection was taken, and actives are over-represented in it overall.
experiment: induction of myeloid progenitor differentiation, primary screen, cell-based, flow cytometry, MLPCN library (AID 624256); details: ER-HoxA9 myeloid progenitors, lysozyme-GFP differentiation, at 10 µM; GFP+ MAC1+ double positive: measured here: differentiation confirmed by MAC1 staining, stronger effect = higher value; normalized GFP-positive differentiation: stronger effect = higher value;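 for GFP+ MAC1+ double positive: cells exposed to compound for four days before flow analysis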;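 for normalized GFP-positive differentiation: cells exposed to compound for four days before flow analysis; 0% = DMSO wells and 100% = fulvestrant positive control at 5 µM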

SMILES | GFP+ MAC1+ double positive [%] | outcome | normalized GFP-positive differentiation
C[C@H](NC(=O)c1nc[nH]c1C(=O)NCC(=O)OC(C)(C)C)C(=O)OCc1ccccc1 | 0.8 | inactive | 
COc1ccccc1/C=C/C=N/NC(=O)CN1CCN(Cc2ccccc2)CC1 | 0.2 | inactive | 
CC(=O)Nc1cccc(OCC(=O)/C=C2\N(C)c3ccccc3C2(C)C)c1 | 0.5 |  | 24.3% (active)
CCS(=O)(=O)c1cc([N+](=O)[O-])c(Sc2ccccc2N)s1 | 1.1 |  | 150% (active)
COC(=O)c1ccc(NCc2cc(O)ccc2O)cc1 | 1.6 | inactive | 
COC(=O)c1ccc2nc(C3CCCCC3)c(Cc3cccc(F)c3)n2c1 | 0.7 | inactive | 
CC(C)Nc1nc(NCCOc2ccccc2Cl)c2sccc2n1 | 1 | inactive | 
CCOC(=O)N1CCN(C(=O)C2CC(c3ccc(F)cc3)=NO2)CC1 (stereo unspecified) | 1.8 | inactive | 
CC[n+]1cc(C)ccc1/C=C/c1ccc(N(C)C)cc1 | 14.3 |  | 385% (active)
CN(C)C(=O)c1cccc(-c2cnc3c(NC=O)cc(-c4ccc(F)cc4)cn23)c1 | 1.2 | inactive | 
CCOC(=O)[C@H]1Nc2ccc(Cl)cc2[C@@H]2[C@H]1C1CC(c3ccccc31)N2C(=O)OCc1ccccc1 (stereo partly specified) | 1 | inactive | 
Cc1cc(C)c(S(=O)(=O)NN=C2c3ccccc3[C@H]3Cc4csc[n+]4[C@@H]23)c(C)c1 | 1.3 | inactive | 
O=C(Nc1ccc2c(c1)OCCO2)C1c2ccccc2OCC(=O)N1Cc1ccccn1 (stereo unspecified) | 1.3 | inactive | 
Nc1nc(Nc2ccccc2F)nc(NC2CCCCC2)c1[N+](=O)[O-] | 5.3 |  | 25.3% (active)
Cc1ccc(F)c(S(=O)(=O)NC(=O)C2(C)CCN2C(=O)c2ccco2)c1 (stereo unspecified) | 0.9 | inactive | 
N#Cc1ccc(-c2nc3c(Cl)cc(C(F)(F)F)cn3c2Cc2ccccc2C(F)(F)F)cc1 | 1.3 | inactive | 
COC(=O)CCCCC1=CCC2C(=O)C=C(O)C2C1 (stereo unspecified) | 1.6 | inactive | 
O=C(NC1CCCCC1)n1c(=O)oc2cc(S(=O)(=O)N3CCCCC3)ccc21 | 8.3 | inactive | 
CCN1CC(CN(C)Cc2nc(-c3ccc(Cl)cc3)no2)CC1=O (stereo unspecified) | 0.3 | inactive | 
CCOC(=O)C1=C(CN2CCc3ccccc32)NC(=O)NC1c1cccc([N+](=O)[O-])c1 (stereo unspecified) | 1.5 |  | 18.4% (active)
O=C(Cn1cc(-c2nnnn2-c2ccc(Cl)cc2)c(=O)c2ccccc21)c1ccccc1 | 7.2 |  | 37.5% (active)
CCCCC(=O)Nc1nc(C)c(-c2csc(Nc3ccc(Cl)cc3)n2)s1 | 0.8 | inactive | 

SMILES | GFP+ MAC1+ double positive [%] | outcome | normalized GFP-positive differentiation
Cc1ccccc1Nc1c([N+](=O)[O-])ccc2nonc12 | 0.6 | inactive | 
CCOC(=O)c1c(-c2ccc(-c3ccccc3)cc2)csc1NC(=O)CCC(=O)O | 0.3 | inactive | 
CN(C)CCCNC(=O)/C=C/c1ccc(OCc2c(F)cccc2Cl)cc1 | 0.3 | inactive | 
COc1cccc(-c2ccc3c(c2)N(Cc2ccccc2OC)C(=O)C(C)S3)c1 (stereo unspecified) | 0.8 | inactive | 
Cc1nc(Nc2ccc3c(c2)OCCO3)c2nnn(Cc3ccccc3Cl)c2n1 | 18.1 |  | 21.9% (active)
COc1ccc(COC[C@H](CC(C)C)N2CCN(C(=O)c3cccc(C(F)(F)F)c3)CCC2=O)cc1 | 0.4 | inactive | 
CCOC(=O)N1CCN(C(=O)C[C@@H]2C[C@@]3(C(=O)OC)CCCCC=C3N(CCC3=CCCCC3)C2=O)CC1 | 1.2 | inactive | 
Cc1ccc(CSCC2Nc3ccc(C(=O)N4CCN(c5ccc(F)cc5)CC4)cc3NC2=O)cc1 (stereo unspecified) | 1.7 | inactive | 
CCN(CC)C(=O)CSC(Nc1cccc(F)c1)=C(C#N)C#N | 2.2 |  | 143% (active)
CCOc1ccc(C2C3=C(CCCC3=O)N(CC(=O)O)C3=C2C(=O)CCC3)cc1 | 0.6 | inactive | 
COC(=O)c1c(C)[nH]c(C(=O)/C=C/c2ccc(Cl)cc2)c1C | 0.4 | inactive | 
CC(OC(=O)CCCc1c[nH]c2ccccc12)C(=O)Nc1ccc(S(N)(=O)=O)cc1 (stereo unspecified) | 0.5 | inactive | 
COc1ccc(C2C(C#N)=C(N)N(c3ncn[nH]3)C3=C2C(=O)CCC3)cc1 (stereo unspecified) | 0.3 | inactive | 
COc1cccc(-c2nn(-c3ccccc3)cc2/C=C(\C#N)C(=O)NCCCn2ccnc2)c1 | 0.5 |  | 58.2% (active)
CN(C)N1C(N)=C(C#N)C(c2ccc(Br)cc2)C2=C1CCCC2=O (stereo unspecified) | 0.4 | inactive | 
COC(=O)c1sc(N2CCN(Cc3ccccc3)CC2)nc1N | 0.5 | inactive | 
C=CCn1c2c(c3ccccc31)CCC2 | 1.4 | inactive | 
CCCNC(=O)c1cc2c(c(-c3cccc(-c4ccc(C#N)cc4)c3)n1)[C@@H](CCO)N(C(=O)CC)C2 | 0.7 | inactive | 
CC(C)c1ccc(-c2noc(C3CCCN(S(C)(=O)=O)C3)n2)cc1 (stereo unspecified) | 2.8 | inactive | 
CCOc1ccc(C2C(C#N)=C(N)N(N(C)C)C3=C2C(=O)CCC3)cc1 (stereo unspecified) | 0.6 | inactive | 
OC(c1nc2ccc(F)cc2[nH]1)C(O)c1nc2ccc(F)cc2[nH]1 (stereo unspecified) | 0.4 | inactive | 

From PubChem BioAssay AID624256 (NMMLSC, 2012)
